Source: PubChem BioAssay
The source made the active and inactive calls.

Legend:
[1] = tested on: Plasmodium falciparum Sir2 (PF13_0152, Sir2A); assay: Plasmodium falciparum Sir2A binding compounds – biochemical, small-molecule microarray, 635 nm fluorescence, primary screen (AID 1098); settings: fluorescence 635 nm, higher = more signal;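 also: score merges spot fluorescence intensity with its signal-to-noise ratio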
[2] = probe aDKK1 binding to arrayed compounds – biochemical, biotinylated probe, 635/667 nm fluorescence, primary screen (AID 1099); settings: small-molecule microarray, higher = more signal;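 also: score merges 667nm spot fluorescence with signal to noise across triplicate slides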
[3] = probe aCHRDL2 binding to arrayed compounds – biochemical, biotinylated probe, 635/667 nm fluorescence, primary screen (AID 1100); settings: small-molecule microarray, higher = more signal
[4] = change in splice reporter luminescence, either direction, cell-based, HEK293, spliceosome inhibition project, primary screen (AID 1101); settings: HEK293 splicing luciferase reporter, 24 h, higher = more signal, called active from +8 up or from −8 down;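 also: HEK293 cells carrying a splicing-competent luciferase reporter gene; test concentration not given here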
[5] = target: Fibroblast growth factor 10 (Homo sapiens) (UniProt O15520); assay: compounds binding fibroblast growth factor 10 – biochemical, small-molecule microarray, 635 nm fluorescence, primary screen (AID 1102); settings: FGF10 binding, fluorescence 635 nm, higher = more signal
Sequence of Fibroblast growth factor 10 (Homo sapiens) (O15520 whole entry, looked up): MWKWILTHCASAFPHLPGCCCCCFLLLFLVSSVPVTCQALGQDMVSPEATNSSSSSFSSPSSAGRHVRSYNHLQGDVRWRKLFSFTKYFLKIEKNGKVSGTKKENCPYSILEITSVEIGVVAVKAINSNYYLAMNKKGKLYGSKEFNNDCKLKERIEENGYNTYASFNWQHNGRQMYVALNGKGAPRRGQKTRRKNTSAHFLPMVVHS

[6] = tested on: glycogen synthase kinase-3 (GSK3A per assay name; protocol says GSK3B); assay: compounds binding glycogen synthase kinase-3 – biochemical, small-molecule microarray, 635 nm fluorescence, GSK3A, primary screen (AID 1103); settings: fluorescence 635 nm, higher = more signal; also: the record names both GSK3A and GSK3B
[7] = target: Epidermal growth factor receptor (Homo sapiens) (UniProt P00533); assay: compounds binding epidermal growth factor receptor – biochemical, small-molecule microarray, 635 nm fluorescence, primary screen (AID 1104); settings: EGFR binding, higher = more signal;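 also: score merges 667 nm emission intensity with spot signal to noise over triplicate slides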
Sequence of Epidermal growth factor receptor (Homo sapiens) (P00533 whole entry, looked up): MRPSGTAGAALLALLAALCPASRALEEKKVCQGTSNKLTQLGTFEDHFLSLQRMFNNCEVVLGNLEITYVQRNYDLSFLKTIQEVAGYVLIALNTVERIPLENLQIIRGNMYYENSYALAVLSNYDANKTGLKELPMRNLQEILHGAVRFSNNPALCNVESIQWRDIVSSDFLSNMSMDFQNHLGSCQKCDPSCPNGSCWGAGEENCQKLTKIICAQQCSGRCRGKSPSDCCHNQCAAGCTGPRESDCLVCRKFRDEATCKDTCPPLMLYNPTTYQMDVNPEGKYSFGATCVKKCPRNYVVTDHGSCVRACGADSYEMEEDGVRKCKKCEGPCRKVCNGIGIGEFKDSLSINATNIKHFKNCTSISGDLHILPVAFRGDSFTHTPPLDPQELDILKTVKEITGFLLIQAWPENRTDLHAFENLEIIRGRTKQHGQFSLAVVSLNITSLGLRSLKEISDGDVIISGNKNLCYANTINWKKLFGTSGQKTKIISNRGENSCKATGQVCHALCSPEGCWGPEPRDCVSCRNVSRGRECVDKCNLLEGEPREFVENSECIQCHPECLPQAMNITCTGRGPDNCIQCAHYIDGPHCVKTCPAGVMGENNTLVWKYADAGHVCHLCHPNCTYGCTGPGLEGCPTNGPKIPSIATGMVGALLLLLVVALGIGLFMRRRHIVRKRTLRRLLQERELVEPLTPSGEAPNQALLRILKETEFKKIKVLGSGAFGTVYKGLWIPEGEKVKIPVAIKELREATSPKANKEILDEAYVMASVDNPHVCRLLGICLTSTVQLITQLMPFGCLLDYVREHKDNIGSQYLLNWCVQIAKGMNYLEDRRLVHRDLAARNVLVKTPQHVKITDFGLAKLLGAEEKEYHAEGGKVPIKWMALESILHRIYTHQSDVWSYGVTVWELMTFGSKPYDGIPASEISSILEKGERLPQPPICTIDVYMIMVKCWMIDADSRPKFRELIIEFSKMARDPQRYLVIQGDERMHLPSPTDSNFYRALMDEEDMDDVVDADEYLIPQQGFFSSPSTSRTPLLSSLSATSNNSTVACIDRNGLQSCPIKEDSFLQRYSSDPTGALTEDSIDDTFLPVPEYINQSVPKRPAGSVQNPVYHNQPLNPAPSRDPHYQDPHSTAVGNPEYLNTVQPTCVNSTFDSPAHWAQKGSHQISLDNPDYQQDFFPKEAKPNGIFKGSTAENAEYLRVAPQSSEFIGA

[8] = target: Follistatin-related protein 3 (Homo sapiens) (UniProt O95633); assay: compounds binding follistatin-related protein 3 – biochemical, small-molecule microarray, 635 nm fluorescence, primary screen (AID 1105); settings: FSTL3 binding, higher = more signal;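 also: score merges emission near 667 nm and signal to noise per printed spot across three slides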
Sequence of Follistatin-related protein 3 (Homo sapiens) (O95633 whole entry, looked up): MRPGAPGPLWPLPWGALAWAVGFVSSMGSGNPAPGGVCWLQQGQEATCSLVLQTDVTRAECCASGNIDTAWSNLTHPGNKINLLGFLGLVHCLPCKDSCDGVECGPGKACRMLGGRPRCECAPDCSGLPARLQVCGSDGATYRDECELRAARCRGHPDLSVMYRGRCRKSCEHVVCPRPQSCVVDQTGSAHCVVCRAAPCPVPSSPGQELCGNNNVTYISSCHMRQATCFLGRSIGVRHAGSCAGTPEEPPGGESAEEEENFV

[9] = target: Dickkopf-related protein 1 (Homo sapiens) (UniProt O94907); assay: small molecules binding DKK1 protein – biochemical, small-molecule microarray, 635 nm fluorescence scan, primary screen (AID 1106); settings: higher = more signal;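 also: score merges emission near 667 nm with signal to noise over three replicate slides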
Sequence of Dickkopf-related protein 1 (Homo sapiens) (O94907 whole entry, looked up): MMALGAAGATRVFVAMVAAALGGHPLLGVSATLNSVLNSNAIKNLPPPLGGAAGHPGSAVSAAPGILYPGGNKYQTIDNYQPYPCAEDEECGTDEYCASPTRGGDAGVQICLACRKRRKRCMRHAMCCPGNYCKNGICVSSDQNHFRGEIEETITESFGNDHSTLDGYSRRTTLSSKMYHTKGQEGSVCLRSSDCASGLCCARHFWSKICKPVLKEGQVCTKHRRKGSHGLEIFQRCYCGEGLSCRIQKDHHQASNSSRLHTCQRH

[10] = tested on: Inhibin beta A chain (activin A); assay: small molecules binding activin A – biochemical, small-molecule microarray, 635 nm fluorescence scan, primary screen (AID 1107); settings: INHBA, higher = more signal;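 also: mouse activin A protein probed at 4.33 µg/mL on printed slides; score merges bound-protein fluorescence near 667 nm with spot signal-to-noise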
[11] = tested on: Human papillomavirus type 1a protein E7 (residues 44-93); assay: small molecules binding HPV E7 44-93 – biochemical, small-molecule microarray, residues 44-93, 635 nm fluorescence, primary screen (AID 1108); settings: fluorescence 635 nm, higher = more signal;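 also: E7 fragment applied at 1 µg/mL in TBST for 1 h at 4 C; score combines spot fluorescence with its signal to noise ratio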
[12] = hepatitis C replication reporter changes, two-sided – Huh7 cells, luciferase reporter, HCV replication inhibitor project, primary screen (AID 1109); settings: Huh7 HCV replicon luciferase reporter, 48 h; higher = more signal;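 also: huh7 hepatoma cells harbouring a luciferase neomycin HCV replicon reporter; luciferase luminescence as measure of HCV replicon replication; test concentration not given here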
[13] = target: Left-right determination factor 2 (Homo sapiens) (UniProt O00292); assay: small molecules binding LEFTY2 protein – biochemical, small-molecule microarray, 635 nm fluorescence scan, primary screen (AID 1110); settings: higher = more signal
Sequence of Left-right determination factor 2 (Homo sapiens) (O00292 whole entry, looked up): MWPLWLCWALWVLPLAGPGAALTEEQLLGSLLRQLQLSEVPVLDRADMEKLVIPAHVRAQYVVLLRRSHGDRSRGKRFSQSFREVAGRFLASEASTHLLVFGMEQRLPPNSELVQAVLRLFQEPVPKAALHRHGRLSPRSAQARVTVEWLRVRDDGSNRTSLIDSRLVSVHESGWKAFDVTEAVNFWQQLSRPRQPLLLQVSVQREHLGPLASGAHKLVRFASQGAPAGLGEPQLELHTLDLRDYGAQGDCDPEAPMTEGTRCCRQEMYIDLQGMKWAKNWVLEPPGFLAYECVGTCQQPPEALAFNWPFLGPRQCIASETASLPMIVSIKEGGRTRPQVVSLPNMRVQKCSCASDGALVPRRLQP

[14] = target: Calmodulin-1 (Homo sapiens) (UniProt P0DP23); assay: small molecules binding calmodulin-1 with EGTA – biochemical, small-molecule microarray, Cy5-labelled CALM1, profiling panel (AID 1111); settings: Cy5-CALM1 binding fluorescence, higher = more signal;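 also: labelled calmodulin applied in Tris saline Tween buffer holding calcium plus EGTA and DTT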
[15] = target: Calmodulin-1 (Homo sapiens) (UniProt P0DP23); assay: small molecules binding Ca-loaded calmodulin-1 – biochemical, small-molecule microarray, Cy5-labelled CALM1, plus calcium, artefact control for SMM control-protein annotation, profiling panel (AID 1112); settings: Cy5-CALM1 binding fluorescence, higher = more signal;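 also: score merges spot fluorescence with signal to noise from triplicate slides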
[16] = probe aWnt5a binding to arrayed compounds – biochemical, biotinylated probe, 635/667 nm fluorescence, primary screen (AID 1113); settings: small-molecule microarray, higher = more signal;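 also: score merges 667 nm fluorescence intensity with signal-to-noise per printed feature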
[17] = probe aShh binding to arrayed compounds – biochemical, biotinylated probe, 635/667 nm fluorescence, primary screen (AID 1114); settings: small-molecule microarray, higher = more signal;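 also: probe is biotin-labelled aShh protein from a stem cell growth factor screen; measures binding of labelled protein to compounds printed on the slide; score merges feature fluorescence at 667 nm with signal-to-noise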
[18] = probe aNog binding to arrayed compounds – biochemical, biotinylated probe, 635/667 nm fluorescence, primary screen (AID 1115); settings: small-molecule microarray, higher = more signal;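 also: probe is biotinylated aNog protein used at 0.15 µg/mL for 1 h at 4 C; z-score combines 667 nm fluorescence of each spot with its signal to noise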
[19] = target: Torsin-1A-interacting protein 1 (Homo sapiens) (UniProt Q5JTV8); assay: compound microarray binding of lysate hLAP1 – cell lysate, small-molecule microarray, COS7 lysate, 635/667 nm fluorescence, primary screen (AID 1116); settings: 635 nm fluorescence, higher = more signal
Sequence of Torsin-1A-interacting protein 1 (Homo sapiens) (Q5JTV8 whole entry, looked up): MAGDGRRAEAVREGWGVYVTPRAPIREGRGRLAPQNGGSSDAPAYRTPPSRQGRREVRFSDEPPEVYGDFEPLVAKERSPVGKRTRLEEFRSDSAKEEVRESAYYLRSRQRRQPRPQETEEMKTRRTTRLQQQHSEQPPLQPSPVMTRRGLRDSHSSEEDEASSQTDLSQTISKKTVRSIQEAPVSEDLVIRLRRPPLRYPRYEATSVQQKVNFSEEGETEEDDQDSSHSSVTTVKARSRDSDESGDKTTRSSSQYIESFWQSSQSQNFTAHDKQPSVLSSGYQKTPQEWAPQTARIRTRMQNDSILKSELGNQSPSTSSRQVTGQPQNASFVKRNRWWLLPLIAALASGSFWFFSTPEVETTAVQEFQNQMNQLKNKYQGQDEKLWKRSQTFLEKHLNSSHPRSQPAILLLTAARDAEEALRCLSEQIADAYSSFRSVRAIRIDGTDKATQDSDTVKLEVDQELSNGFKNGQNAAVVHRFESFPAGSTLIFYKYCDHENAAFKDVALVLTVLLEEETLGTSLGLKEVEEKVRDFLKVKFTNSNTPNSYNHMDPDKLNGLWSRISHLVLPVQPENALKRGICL

[20] = target: Alpha-bungarotoxin (Bungarus multicinctus) (UniProt P60615); assay: compounds binding labelled alpha-BTX control protein – biochemical, small-molecule microarray, Alexa647 label, 635/667 nm fluorescence, artefact control for SMM control protein annotation, profiling panel (AID 1117); settings: alpha-BTX-A647 binding fluorescence, higher = more signal
Sequence of Alpha-bungarotoxin (Bungarus multicinctus) (P60615 whole entry, looked up): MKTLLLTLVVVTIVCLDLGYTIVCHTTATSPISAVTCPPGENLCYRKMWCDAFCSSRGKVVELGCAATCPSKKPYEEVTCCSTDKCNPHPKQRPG

Structure (SMILES)	composite z-score [1]	composite z-score [2]	composite z-score [3]	z-score [4]	composite z-score [5]	composite z-score [6]	composite z-score [7]	composite z-score [8]	composite z-score [9]	composite z-score [10]	composite z-score [11]	z-score [12]	composite z-score [13]	composite z-score [14]	composite z-score [15]	composite z-score [16]	composite z-score [17]	composite z-score [18]	composite z-score [19]	composite z-score [20]
CC[C@@H]1C=C(C(=O)O)[C@H](c2ccco2)N1S(=O)(=O)c1ccc(C)cc1	1.37	-0.0292	0.333	0.447 (inactive)	0.0314	0.175	-0.832	0.291	0.128	1.23	-0.11	-1.22	-0.0532	-0.256	-0.841	-0.0529	-0.0146	0.0051	0.018	0.396
C=CCC(OC(C)=O)[C@@H]1[C@@H](N(Cc2cccc3ccccc23)C(=O)c2ccc(-c3ccccc3)cc2)c2cc(OCCCO)ccc2N1C(=O)Cc1ccc(OC)cc1 (stereo not given in full)	0.283	-0.0675	0.0188	-1.08 (inactive)	0.168	0.0341	0.23	0.431	0.0533	0.884	0.144	-1.36	0.111	0.617	0.291	0.0479	0.149	-0.0907	-0.0944	0.373
O=C1O[C@H](c2ccccc2)[C@H](c2ccccc2)N2[C@H]1[C@@H](C(=O)N1CCN(c3ncccn3)CC1)[C@]1(C(=O)Nc3ccc(C#CC4=CCCCC4)cc31)[C@H]2c1ccc(O)cc1	0.789	-0.0869	0.566	-0.725 (inactive)	0.76	0.754	0.442	0.738	-0.0441	-0.0074	1.41	-1.98	0.144	0.961	0.336	-0.0721	-0.221	0.113	0.792	1.44
CN1C(=O)C2C=CC(C(O)C3CC=CCC3)N(NC(=O)OC(C)(C)C)C2C1=O (stereo not given)	0.701	0.0347	0.16	1.61 (inactive)	0.796	1.12	0.933	1.23	0.347	1.03	0.696	-0.0017	0.46	2.3	0.785	-0.0539	-0.195	0.55	1.84	1.3
C=CC[C@]1(C(=O)N2CCCCC2)N=C(c2ccc(OCCCO)cc2)O[C@H]1c1ccccc1	1.25	1.16	1.11	-0.0569 (inactive)	0.228	1.3	0.0792	-0.0013	0.191	1.11	0.254	-1.98	0.32	0.0382	-0.0541	0.15	-0.155	2.28	1.55	0.741
C=C(COC)/C(=C/C[C@@H](OC(C)=O)c1ccc(CO)o1)c1cnc2ccccc2c1	0.974	0.201	-0.189	-0.683 (inactive)	1.46	1.32	1.57	1.5	1.13	1.74	1.31	-0.638	1.07	0.0708	-0.6	-0.0425	-0.0146	0.256	2.19	2.76
OC([C@@H]1CC(c2ccccc2)=NO1)[C@H]1CC(c2ccccc2)=NO1 (stereo not given in full)	-0.345	-0.29	-0.136	-0.247 (inactive)	0.0725	-0.453	-0.29	0.031	0.446	0.672	-0.0304	0.341	0.176	-0.181	-0.416	0.0317	-0.214	-0.234	0.11	-0.0544
CN(C)CCCNC(=O)[C@@]1(c2ccc([N+](=O)[O-])cc2)CC(=O)N(C2CCCCC2)[C@@H]1c1ccc(CO)cc1I	1.12	-0.116	0.736	-3.68 (inactive)	-0.341	1.28	-0.0949	0.381	-0.212	0.462	1.41	-3.46	-0.104	-0.0828	-0.245	-0.0721	-0.147	-0.606	0.46	1.03
